Inconclusive results are not listed. The source made the active and inactive calls. The calls were made as follows: active = hit-call score of the fitted dose curve at least 0.9, where 1 is the maximum; inconclusive = response in the unintended direction; inactive = score below 0.9.
assay: Tanguay_ZF_120hpf_AXIS_legacy: (Legacy) Oregon State University Tanguay Lab 120 Hour Post-fertilization zebrafish Assay for Body Axis Malformation (AID 2283635);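 as to AC50: potency for an increased fraction of larvae scored with body axis malformation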
Method: Tanguay_ZF_120hpf_legacy is a whole embryo, multiplexed endpoint assay using zebrafish larvae exposed for 120 hours post fertilization on a 96-well plate.Tanguay_ZF_120hpf_AXIS_legacy is one of one assay component(s) measured or calculated from the Tanguay_ZF_120hpf_legacy assay. It is designed to make measurements of zebrafish development as detected with brightfield microscopy of developing zebrafish embryos.Data from the assay component Tanguay_ZF_120hpf_AXIS_legacy was analyzed into 1 assay endpoints. This assay endpoint, Tanguay_ZF_120hpf_AXIS_legacy, was analyzed in the positive analysis fitting direction relative to DMSO as the negative control and baseline of activity. Using a type of morphology reporter, gain-of-signal activity can be used to understand changes in developmentals as they relate to the whole embryo. To generalize the intended target to other relatable targets, this assay endpoint is annotated to the zebrafish development intended target family, where the subfamily is body axis morphogenesis.
Zebrafish husbandry: Tropical 5D wild-type adult zebrafish were housed in at an approximate density of 1000 per 100 gallon tank at the Sinnhuber Aquatic Research Laboratory, Oregon State University, Corvallis, OR. Each tank was kept at standard laboratory conditions of 28C on a 14-h light/10-h dark photoperiod in fish water consisting of reverse osmosis water supplemented with a commercially available salt (Instant Ocean). Spawning funnels were placed into the tanks the night prior, and embryos were collected and staged. To increase bioavailability, the chorion was enzymatically removed using pronase (63.6mg/ml, >/= 3.5U/mg, Sigma-Aldrich: P5147) at 4 hours post fertilization (hpf) using a custom automated dechorionator.Chemical exposures: Six hpf dechorionated embryos were placed 1 embryo per well in a 96-well plate prefilled with 90 ul of EM using automated embryo placement systems (AEPS). Ten microliters of each row of dilution plate 2 was added to 2 exposure plates. The final DMSO concentration used was 0.64% (vol/vol). Thirty-two embryos were also exposed to 5uM trimethyltin chloride (positive control). Plates were sealed to prevent evaporation and foil covered to reduce light exposure and kept in a 28C incubator. Embryos were statically exposed until 120 hpf. At 24 hpf, embryos were assessed for photomotor response using a custom photomotor response analysis tool (PRAT) and for developmental toxicity endpoints (MO24: mortality at 24 hpf, DP: developmental progression, SM: spontaneous movement, and NC: notochord distortion). At 120 hpf, locomotor activity was measured using Viewpoint Zebralab and assessed for 18 endpoints. Zebrafish acquisition and analysis program (ZAAP), a custom program designed to inventory, acquire, and manage zebrafish data, was used to collect developmental endpoints as either present or absent (i.e., binary responses were recorded). If mortality occurred for an embryo (at either 24 or 120 hpf), the non-mortality endpoints were not measured.

| SMILES | outcome | AC50 |
| --- | --- | --- |
| Nc1ccc2c(c1)C(=O)c1ccccc1C2=O | inactive | – |
| CN1CCCC1=O | inactive | – |
| CCc1c(C(=O)NN2CCCCC2)nn(-c2ccc(Cl)cc2Cl)c1-c1ccc(Br)cc1 | inactive | – |
| Cc1ccc(Cl)cc1 | inactive | – |
| CN[C@H]1CC[C@@H](c2ccc(Cl)c(Cl)c2)c2ccc(S(N)(=O)=O)cc21 | inactive | – |
| CCCc1cc(=O)[nH]c(=S)[nH]1 | inactive | – |
| Cc1ccc(C)c(O)c1C | inactive | – |
| FC(F)(F)C(F)(F)C(F)(F)C(F)(F)C(F)(F)C(F)(F)CCI | inactive | – |
| Cc1ccc(N(C)C)cc1 | inactive | – |
| CC(=O)OCCOCCOCCOC(C)=O | inactive | – |
| CCCCN(CCCC)CCCC | inactive | – |
| NCCO | inactive | – |
| Nc1ccccc1N | inactive | – |
| COc1cc(-c2nc(NC(=O)c3cc4cc(C)cc(C)c4n3CC(=O)O)sc2CCC2CCCCC2)c(OC)cc1Cl | inactive | – |
| CCCCCCCCCCC | inactive | – |
| Oc1ccc2ccccc2c1N=Nc1ccccc1 | – | 17.3 µM (active) |
| Cc1nc(C)nc(N2C[C@@H](C)N(c3ccnc([C@@H](C)O)n3)[C@@H](C)C2)n1 | inactive | – |
| NS(=O)(=O)c1cc2c(cc1Cl)NCNS2(=O)=O | inactive | – |
| CC(CO)OC(C)CO (stereo not given) (tested in a mixture with another compound) | inactive | – |
| COc1cc(S(=O)(=O)O)c(C)cc1N=Nc1c(O)ccc2cc(S(=O)(=O)O)ccc12 | inactive | – |

| SMILES | outcome | AC50 |
| --- | --- | --- |
| COc1cc(C=O)ccc1O | – | 49.2 µM (active) |
| O=c1c(O)c(-c2ccc(O)c(O)c2)oc2cc(O)cc(O)c12 | inactive | – |
| CCCCCC(=O)O | inactive | – |
| CCCCCCOCCO | inactive | – |
| Cc1cccc(C)c1O | inactive | – |
| NCC1(Cc2noc(=O)[nH]2)CCCCC1 | inactive | – |
| CCCCC(CC)COC(=O)CC(C(=O)OCC(CC)CCCC)S(=O)(=O)O (stereo not given) | inactive | – |
| COc1ccc(S(=O)(=O)N2C(=O)[C@@](c3ccccc3OC)(N3C[C@H](O)C[C@H]3C(=O)N(C)C)c3cc(Cl)ccc32)c(OC)c1 | inactive | – |
| CC1(C)CC(N=C=O)CC(C)(CN=C=O)C1 (stereo not given) | inactive | – |
| COc1ccc(C)cc1N | inactive | – |
| CC(=O)Oc1ccccc1C(=O)O | inactive | – |
| CCOC(=O)CCC(=O)OCC | inactive | – |
| Cc1ccc(C)c(C)c1 | inactive | – |
| Cc1nc(-c2ccc3c(c2)CCN(CCC2CCC(NC(=O)/C=C/c4ccc(F)cc4)CC2)CC3)no1 (stereo not given) | inactive | – |
| Nc1ccc(S(=O)(=O)c2ccc(N)cc2)cc1 | inactive | – |
| Cc1ccc(C(C)C)c(O)c1 | inactive | – |
| Cc1c(C(=O)O)c(O)cc2c1C(=O)c1c(O)c([C@@H]3O[C@H](CO)[C@@H](O)[C@H](O)[C@H]3O)c(O)c(O)c1C2=O | inactive | – |
| CCCCc1ccc2c(n1)[C@@H](c1ccc(OC)cc1C[C@H](C)C(=O)O)[C@H](C(=O)O)[C@H]2c1ccc2c(c1)OCO2 | inactive | – |
| CCCCCCCC=O | inactive | – |
| COCCOCCOC | inactive | – |

— PubChem BioAssay (EPA / NIEHS)
